The values below come from PubChem BioAssay (Tox21).

The nature of test [1]: A CellTox Green Cytotoxicity Assay to monitor cytotoxicity in HEK293 cells - 32 hour (AID 1224881). Also: nearly all actives have a fitted effect of over 40% in size. Also: potency is read from the fitted curve at half-maximal effect. In a few lines: (§1)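 Cells (HEK293, 600/well) and dye reagent are dispensed together. After 5 h at 37 C, 23 nL compound is pinned in. Plates stay at 37 C for 40 h with fluorescence read at 0h, 8h, 16h, 24h, 32h and 40h.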
Test [2] in a line: A CellTox Green Cytotoxicity Assay to monitor cytotoxicity in HepG2 cells - 0 hour (AID 1224882). Also: nearly all actives have a fitted effect of over 35% in size. The method in brief:
(§2)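 Cells and non-lytic dye reagent are dispensed together (600 HepG2 cells/well) and incubated 5 h before DMSO compound transfer. Kinetic fluorescence is then recorded in the same wells during 40 h at 37 C.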

A short description of test [3]: A CellTox Green Cytotoxicity Assay to monitor cytotoxicity in HepG2 cells - 32 hour (AID 1224883). Also: nearly all actives have a fitted effect of over 50% in size. Also: potency is read from the fitted curve at half-maximal effect. The method in brief: as §2
Test [4] can be described thus: A CellTox Green Cytotoxicity Assay to monitor cytotoxicity in HEK293 cells - 8 hour (AID 1224884). Also: nearly all actives have a fitted effect of over 35% in size. Also: potency is read from the fitted curve at half-maximal effect. The method in brief: as §1
The nature of test [5]: qHTS RealTime-Glo MT Cell Viability Assay in HepG2 cells - 16 hour (AID 1224885). Also: nearly all actives have a fitted effect of over 50% in size. Also: potency is read from the fitted curve at half-maximal effect. In a few lines:
(§3)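 Cells + NanoLuc/prosubstrate dispensed (600 cells/well) → 5 h at 37 C/5% CO2 → compounds in DMSO transferred → 40 h incubation at 37 C, luminescence read at 0, 8, 16, 24, 32, 40 h.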

Test [6] can be described thus: qHTS RealTime-Glo MT Cell Viability Assay in HEK293 cells - 24 hour (AID 1224886). Also: nearly all actives have a fitted effect of over 50% in size. Also: potency is read from the fitted curve at half-maximal effect. In a few lines: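 Tox21 10K qHTS, HEK293, 600 cells/well, RealTime-Glo reagent co-dispensed with cells; 5 h preincubation, compound by pintool, 37 C, luminescence at 0–40 h.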
On the technique in general: Quantitative high-throughput screening tests each substance at several concentrations.

A short description of test [7]: qHTS RealTime-Glo MT Cell Viability Assay in HEK293 cells - 8 hour (AID 1224887). Also: nearly all actives have a fitted effect of over 50% in size. Also: potency is read from the fitted curve at half-maximal effect. The method in brief:
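Real-time viability in HEK293: signal arises when living cells convert a prosubstrate for NanoLuc in the medium, so luminescence tracks viable cell number. Compound (23 nL, DMSO) added 5 h post-seeding; kinetic reads at 0–40 h, 37 C.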

A short description of test [8]: A CellTox Green Cytotoxicity Assay to monitor cytotoxicity in HEK293 cells - 16 hour (AID 1224888). Also: nearly all actives have a fitted effect of over 35% in size. Also: potency is read from the fitted curve at half-maximal effect. In a few lines:
as §1

Test [9] is described as follows: qHTS RealTime-Glo MT Cell Viability Assay in HepG2 cells - 0 hour (AID 1224889). Also: nearly all actives have a fitted effect of over 50% in size. In a few lines:
as §3

Test [10] can be described thus: A CellTox Green Cytotoxicity Assay to monitor cytotoxicity in HepG2 cells - 8 hour (AID 1224890). Also: nearly all actives have a fitted effect of over 45% in size. Also: potency is read from the fitted curve at half-maximal effect. The method in brief: as §2
A short description of test [11]: qHTS assay to identify small molecule antagonists of the estrogen receptor alpha (ER-alpha) signaling pathway using the BG1 cell line in the presence of 0.1 nM 17-beta-estradiol - cell viability counter screen (AID 1259241). Also: nearly all actives have a fitted effect of over 40% in size. The method in brief: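 CellTiter-Fluor read (30 min, 37C) on ER-alpha/ERE-luc VM7Luc4E2 cells; 22 hr compound treatment; agonist 0.1 nM E2 final; same-well multiplex.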

Test [12] in a line: qHTS assay to identify small molecule antagonists of the androgen receptor (AR) signaling pathway using the MDA cell line in the presence of 0.5 nM R1881 - cell viability counter screen (AID 1259242). Also: nearly all actives have a fitted effect of over 45% in size. Also: potency is read from the fitted curve at half-maximal effect. In a few lines: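 Steps: plate MDA-kb2 cells, rest 5 hr at 37C without CO2; pin in compounds in DMSO; add R1881 to 0.5 nM final; incubate 16 hr; add CellTiter-Fluor, 30 min; read fluorescence.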

The target of test [13] is Estrogen receptor (Homo sapiens) (UniProt P03372). Nature of the test: qHTS assay to identify small molecule antagonists of the estrogen receptor alpha (ER-alpha) signaling pathway using the BG1 cell line in the presence of 0.1 nM 17-beta-estradiol (AID 1259244). Also: nearly all actives have a fitted effect of over 50% in size. Also: potency is read from the fitted curve at half-maximal effect. The method in brief:
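Antagonist mode: compounds in DMSO are pinned onto VM7Luc4E2 reporter cells, 0.1 nM final 17beta-estradiol is added, and after 22 h at 37C luciferase luminescence is measured with ONE-Glo.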

Test [14] in a line: qHTS assay to identify small molecule HDAC inhibitors (AID 1259364).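 Also: wild-type HCT-116 cells with endogenous class I/II HDAC activity; top concentration of the series differs between compounds; nearly all actives have a fitted effect of over 45% in size.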 In a few lines:
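Cells (HCT-116, wild type) are seeded at 1,500 per well, incubated overnight, treated with compound in DMSO for 2 hr, then developed with HDAC-Glo I/II reagent for 30 min at room temperature.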

Test [15] can be described thus: qHTS assay to identify small molecule agonists of the sonic hedgehog signaling (Shh) pathway - cell viability counter screen (AID 1259366). Also: nearly all actives have a fitted effect of over 50% in size. Also: potency is read from the fitted curve at half-maximal effect. In a few lines:
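Fluorescence from CellTiter-Fluor reports live cells in this counter screen. NIH/3T3-derived Gli1-Luc reporter cells receive test compounds for 24hr at 37C; reagent goes in at 23hr.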

Test [16] can be described thus: qHTS assay to identify small molecule antagonists of the sonic hedgehog signaling (Shh) pathway - cell viability counter screen (AID 1259367). Also: nearly all actives have a fitted effect of over 55% in size. Also: potency is read from the fitted curve at half-maximal effect. The method in brief: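 Cytotoxicity was assessed in parallel with Shh reporter activity by measuring live-cell protease fluorescence (CellTiter-Fluor) in NIH/3T3 cells stably carrying Gli1-Luc, treated with compound under conditioned medium stimulation for 23 hr plus 1 hr reagent incubation.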

The nature of test [17]: qHTS assay to identify small molecule agonists of the sonic hedgehog signaling (Shh) pathway (AID 1259368; calls by dose curve; also: nearly all actives have a fitted effect of over 15% in size; also: potency is read from the fitted curve at half-maximal effect). In a few lines:
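Cells of a mouse NIH/3T3 clone stably expressing luciferase under the Gli1 transcriptional response element are exposed to test chemicals for 24 hr at 37 C. Pathway activation is detected as a rise in luminescence.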

Test [18] in a line: qHTS assay to identify small molecule HDAC inhibitors - cell viability counter screen (AID 1259365). In a few lines:
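To flag cytotoxic hits, 1,500 wild-type HCT-116 cells per well, plated the day before, receive test compounds for 2hr at 37 C before CellTiter-Glo reagent and a luminescence read.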

Test [19] can be described thus: qHTS assay to identify small molecule phospholipidosis (PLD) inducers (AID 1259344; active = well fitted curve in the direction sought with a large enough effect; an effect the other way counts as inactive or inconclusive). The method in brief: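 Cells (HepG2, 900 per well) attach for 4 h, receive LipidTOX Red and compound together, incubate 24 h at 37 C, are fixed 30 min with paraformaldehyde/Hoechst, then imaged at one site per well.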
Test [20] addresses Androgen receptor (Homo sapiens) (UniProt P10275). Kind of test: qHTS assay to identify small molecule antagonists of the androgen receptor (AR) signaling pathway using the MDA cell line in the presence of 0.5 nM R1881 (AID 1259243). Also: nearly all actives have a fitted effect of over 50% in size. The method in brief: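 Stably transfected MDA-kb2 cells express luciferase from an MMTV promoter bearing both AR and GR response elements. Compounds plus 0.5 nM R1881 (final) were incubated 16 hr at 37C without CO2, then luminescence measured.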

Values joined by “and” are separate entries in the source; they are usually repeats but may differ in a detail not shown here. Equal entries are not always repeated. Records with an inconclusive call do not appear. The source holds several records for some structures; these can differ, active in one and inactive in another. Active and inactive are the calls of the source. Unless noted, calls follow the shape of the dose curve; as a rule, active = well fitted curve in the direction sought with a large enough effect in the repeat runs; inconclusive = weak or mixed curves; inactive = no such curve, though single readings can be large; an effect the other way counts as inactive or inconclusive.

Chain of Estrogen receptor (Homo sapiens) (P03372 whole entry, looked up): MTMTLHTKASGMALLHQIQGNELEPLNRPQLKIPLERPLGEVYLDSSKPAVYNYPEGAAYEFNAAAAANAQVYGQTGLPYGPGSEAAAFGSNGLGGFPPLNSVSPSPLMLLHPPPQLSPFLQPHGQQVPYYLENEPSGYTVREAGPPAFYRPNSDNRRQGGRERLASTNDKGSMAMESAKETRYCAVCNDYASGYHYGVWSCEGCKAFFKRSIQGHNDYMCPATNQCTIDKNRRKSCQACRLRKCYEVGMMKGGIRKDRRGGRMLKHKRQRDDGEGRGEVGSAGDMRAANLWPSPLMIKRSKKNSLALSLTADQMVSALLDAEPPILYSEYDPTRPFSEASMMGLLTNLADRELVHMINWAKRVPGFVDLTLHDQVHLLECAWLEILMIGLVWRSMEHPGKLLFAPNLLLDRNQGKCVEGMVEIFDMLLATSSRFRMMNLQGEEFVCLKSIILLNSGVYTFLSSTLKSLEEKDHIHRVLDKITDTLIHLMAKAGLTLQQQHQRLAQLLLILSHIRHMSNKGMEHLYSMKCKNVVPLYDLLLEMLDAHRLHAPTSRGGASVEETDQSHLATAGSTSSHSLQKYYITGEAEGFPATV
Chain of Androgen receptor (Homo sapiens) (P10275 whole entry, looked up): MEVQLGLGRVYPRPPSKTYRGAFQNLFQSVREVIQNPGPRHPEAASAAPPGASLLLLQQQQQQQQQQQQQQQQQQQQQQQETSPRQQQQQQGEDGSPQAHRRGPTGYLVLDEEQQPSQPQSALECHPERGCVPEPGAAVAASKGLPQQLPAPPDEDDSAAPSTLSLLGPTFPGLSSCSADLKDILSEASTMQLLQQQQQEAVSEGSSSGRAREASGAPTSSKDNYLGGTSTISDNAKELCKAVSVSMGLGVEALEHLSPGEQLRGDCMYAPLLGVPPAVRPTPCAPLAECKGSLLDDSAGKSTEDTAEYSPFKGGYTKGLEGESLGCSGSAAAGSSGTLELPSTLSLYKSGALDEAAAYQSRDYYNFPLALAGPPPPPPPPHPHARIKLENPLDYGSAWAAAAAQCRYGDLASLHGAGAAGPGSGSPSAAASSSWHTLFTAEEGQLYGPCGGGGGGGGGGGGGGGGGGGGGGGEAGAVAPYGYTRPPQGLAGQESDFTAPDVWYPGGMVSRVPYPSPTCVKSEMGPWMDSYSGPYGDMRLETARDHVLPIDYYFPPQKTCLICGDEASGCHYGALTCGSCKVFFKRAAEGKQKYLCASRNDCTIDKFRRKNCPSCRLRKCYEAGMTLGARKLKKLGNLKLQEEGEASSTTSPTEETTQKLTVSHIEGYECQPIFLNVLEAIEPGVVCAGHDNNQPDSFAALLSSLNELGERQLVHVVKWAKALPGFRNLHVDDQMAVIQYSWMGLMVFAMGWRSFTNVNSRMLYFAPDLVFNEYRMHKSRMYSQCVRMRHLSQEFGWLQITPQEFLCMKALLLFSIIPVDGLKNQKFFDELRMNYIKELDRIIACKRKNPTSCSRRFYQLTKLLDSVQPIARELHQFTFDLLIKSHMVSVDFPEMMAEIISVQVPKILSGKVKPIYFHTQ

As to `ClC(Cl)(Cl)c1ccccc1`, the Potency result in test [1], in [2], in test [3], in [4], in test [5] and in test [6] was “inactive” each time. Further, the Potency entry in test [7], in test [8], in test [9], in [10], in test [11] and in test [12] was “inactive” throughout. The Potency result in test [13], in [14], in [15], in [16] and in test [17] was “inactive” in each case.
Take `Oc1ccc(Cl)cc1Cl`: the Potency entry in test [1], in [2], in test [3], in [4], in [5] and in [6] was “inactive” in each case. For the same molecule, the Potency result in test [7], in test [8], in test [9], in test [10], in test [11] and in test [12] was “inactive” throughout. Besides, the Potency entry in test [13], in test [14], in test [18], in test [16] and in test [17] was “inactive” throughout.
`NC(=O)CN1CCCC1=O`: the Potency entry in test [1], in test [2], in [3], in [4], in test [5] and in test [6] was “inactive” throughout. The Potency entry in test [7], in test [8], in test [9], in test [10], in test [11] and in [14] was “inactive” each time. The Potency entry in test [18], in test [15], in test [16] and in test [17] was “inactive” throughout. Further, the molecule was classed as inactive in test [19].
Take `Clc1ccc(C(Cl)(Cl)Cl)cc1`: the Potency entry in test [1], in test [2], in test [3], in test [4], in test [5] and in test [6] was “inactive” each time. The Potency result in [7], in [8], in test [9], in test [10], in test [11] and in test [12] was “inactive” each time. In addition, the Potency result in [13], in [14], in [15], in test [16] and in test [17] was “inactive” in each case.
As to `N#Cc1c(Cl)c(Cl)c(Cl)c(C#N)c1Cl`, the Potency in [1] is 7.61 µM (active) and 6.16 µM (active); in test [3], 21.5 µM (active) and 3.47 µM (active); in [4], 7.76 µM (active); in test [5], 21.5 µM (active) and 6.16 µM (active); in [6], 2.15 µM (active) and 1.23 µM (active); in [7] it was 12.1 µM (active) and 17.4 µM (active). In addition, the Potency in test [8] was 12.1 µM (active) and 8.71 µM (active); in test [10] it was 48 µM (active) and 13.8 µM (active); in [12], 16.9 µM (active) and 13.7 µM (active); in [13], 6.73 µM (active) and 15.4 µM (active); in [15] it was 2.13 µM (active) and 3.86 µM (active); in [16], 2.39 µM (active) and 6.86 µM (active). For the same molecule, the Potency in test [17] was 673 nM (active) and 969 nM (active). Moreover, the Potency entry in test [2], in [9] and in test [14] was “inactive” throughout.
On to `Nc1ccc2ccccc2c1`, for which the Potency entry in [1], in test [2], in [3], in test [4], in test [5] and in [6] was “inactive” throughout. Also, the Potency result in test [7], in test [8], in test [9], in test [10], in test [11] and in test [12] was “inactive” throughout. In addition, the Potency entry in [13], in test [14], in test [15] and in [16] was “inactive” in each case.
As for `CN(C)c1ccccc1`, the Potency result in [1], in test [2], in test [3], in [4], in test [5] and in test [6] was “inactive” in each case. In addition, the Potency result in test [7], in test [8], in test [9], in test [10], in test [11] and in [12] was “inactive” in each case. The Potency entry in test [14], in [18], in test [15] and in test [16] was “inactive” each time.
`O=C1CCCO1`: the Potency result in test [1], in [2], in test [3], in test [4], in test [5] and in test [6] was “inactive” throughout. The Potency entry in [7], in test [8], in test [9], in test [10], in test [11] and in [12] was “inactive” each time. For the same molecule, the Potency entry in test [20], in test [14], in test [18], in test [16] and in test [17] was “inactive” throughout.
For the molecule `CC(C)Nc1nc(Cl)nc(NC(C)C)n1`, the Potency entry in [1], in [2], in test [3], in [4], in test [5] and in test [6] was “inactive” throughout. Further, the Potency result in test [7], in [8], in [9], in test [10], in test [11] and in test [12] was “inactive” in each case. Further, the Potency entry in [13], in test [14], in test [18], in test [15], in test [16] and in [17] was “inactive” each time.
Consider `CC(C)(c1ccccc1)c1ccc(O)cc1`, for which the Potency in test [1] was 27.3 µM (active) and 24.5 µM (active); in test [3], 48.6 µM (active) and 24.5 µM (active); in [4], 8.64 µM (active) and 49 µM (active); in test [6], 43.3 µM (active) and 24.5 µM (active); in test [7] it was 48.6 µM (active) and 34.7 µM (active); in test [8], 24.3 µM (active) and 43.6 µM (active). The Potency result in test [10] is “inactive and 43.6 µM (active)”; in [13] it was 61.1 µM (active); in [15], 60.6 µM (active). Further, the Potency result in [2], in test [5], in [9], in test [11], in [12] and in test [14] was “inactive” in each case. Further, the Potency result in [17] was “inactive”.
For `Cc1ccc([N+](=O)[O-])cc1`, the Potency result in test [1], in [2], in test [3], in [4], in [5] and in test [6] was “inactive” throughout. The Potency result in test [7], in [8], in [9], in test [10], in [11] and in test [12] was “inactive” each time. Further, the Potency entry in [13], in test [14], in [18], in test [15], in test [16] and in [17] was “inactive” throughout.
On to `CCC/C=N/O`, for which the Potency entry in test [1], in test [2], in test [3], in test [4], in test [5] and in test [6] was “inactive” each time. Also, the Potency entry in test [7], in [8], in test [9], in [10], in test [11] and in test [13] was “inactive” throughout. The Potency entry in test [14], in test [15], in [16] and in test [17] was “inactive” throughout.
